Test results published in PubChem BioAssay (NCI).
Compounds without any hit were thinned out: in the full panel of roughly 79,000, 15% have a hit. No stated cut-off is given here; in the data, active means growth inhibition above about 70%; inactive means the rest.

What was measured:
[1] = NCI Yeast Anticancer Drug Screen. Data for the rad50 strain (AID 155);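 further: 0% = growth of vehicle-only cultures of the same strain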; conditions: S. cerevisiae rad50 strain growth inhibition; at 50.0 µM; active compounds read high
In short: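 A DNA repair-deficient yeast mutant serves as the test organism; compound-induced growth inhibition is calculated against vehicle-treated cells.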

[2] = NCI Yeast Anticancer Drug Screen. Data for the mec2-1 strain (AID 157); conditions: S. cerevisiae mec2-1 strain, at 50.0 µM, active compounds read high
In short: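 Vehicle-treated cultures served as reference for growth inhibition of compound-exposed mec2-1 yeast.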

[3] = NCI Yeast Anticancer Drug Screen. Data for the sgs1 mgt1 strain (AID 161);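 further: 0% = growth of cultures given vehicle only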; conditions: S. cerevisiae sgs1 mgt1 strain, at 50.0 µM, active compounds read high
In short: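 Read-out: growth inhibition vs vehicle controls. Cells: mutant yeast strain deficient in DNA damage repair.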

[4] = NCI Yeast Anticancer Drug Screen. Data for the cln2 rad14 strain (AID 165);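 further: 0% = growth equal to vehicle treated cultures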; conditions: S. cerevisiae cln2 rad14 strain, at 50.0 µM, active compounds read high
In short: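 Each compound was tested on cln2 rad14 yeast. Inhibition of growth was calculated against vehicle-exposed controls.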

[5] = NCI Yeast Anticancer Drug Screen. Data for the bub3 strain (AID 167); conditions: S. cerevisiae bub3 mutant strain, at 50.0 µM, active compounds read high
In short: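 Inhibition values come from growth of compound-treated mutant yeast normalised to vehicle-treated controls.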

[6] = NCI Yeast Anticancer Drug Screen. Data for the mlh1 rad18 strain (AID 175); conditions: S. cerevisiae mlh1 rad18 strain growth inhibition; at 50.0 µM; active compounds read high
In short: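 Vehicle-treated cultures served as the reference for growth inhibition in a yeast strain carrying DNA damage repair alterations exposed to each compound.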

Measured: growth inhibition

CCOC(CN(N=O)c1ccccc1C(C)C)OCC
inactive: [1] -3.95% | [2] 8.9% | [3] 7% | [4] -21.9% | [5] 3.55% | [6] -4.25%

CC(C)CCC[C@@H](C)[C@H]1CC[C@H]2[C@@H]3CC=C4C[C@@H](Cl)CC[C@]4(C)[C@H]3CC[C@]12C
inactive: [1] -3.75% | [2] -13.8% | [3] -20% | [4] -2.8% | [5] -8.9% | [6] -0.35%

COc1ccc(C2CCCCCC2OC(=O)c2ccc([N+](=O)[O-])cc2)c(OC)c1OC (configuration not stated)
inactive: [1] 16% | [2] 11.5% | [3] -2.45% | [4] 42.9% | [5] 2.6% | [6] 1.7%

Cc1nc2c(cnn2C)c(=O)n1-c1ccccc1Cl
inactive: [1] 21.4% | [2] 17.2% | [3] 11.8% | [4] 41% | [5] 29.9% | [6] 17.3%

[N-]=[N+]=Nc1ccc2[nH]c3ccccc3c(=O)c2c1
inactive: [1] 17.9% | [2] -1.05% | [3] 16.9% | [4] -23.4% | [5] -16.9% | [6] 36.7%

CCCCCCCCCCCCOC(=S)CCl
inactive: [1] -10.9% | [2] -10.7% | [3] 10.8% | [4] -18.9% | [5] 4.55% | [6] 14.7%

CCC(C)N=Cc1ccccc1O.CCC(C)N=Cc1ccccc1O.[Cu] (configuration not stated)
inactive: [1] 33.7% | [2] -10.3% | [3] 28.4% | [4] -44.7% | [5] 2.1% | [6] 11.2%

CC(=O)Nc1ccc(-c2cn3ccccc3n2)cc1
inactive: [1] 6.6% | [2] -1.5% | [3] 20.7% | [4] 25.6% | [5] 13.7% | [6] 21.8%

CCOC(=O)CC1(C)OCC(c2ccccc2)O1 (configuration not stated)
inactive: [1] 8.8% | [2] -0.55% | [3] -3.6% | [4] -15% | [5] 9.35% | [6] -3.1%

C/C=C/C=C/C(=O)CCC1(C)OC(=O)C(C)=C1O (configuration not stated)
inactive: [1] -0.9% | [2] 0.45% | [3] 2.4% | [4] -4.35% | [5] -3.45% | [6] 6.25%

C=CCOc1c(C)cc(C(N)=O)cc1C
inactive: [1] 4.45% | [2] -6.85% | [3] 24.6% | [4] 18.9% | [5] 5.45% | [6] 51.4%

CCC(Sc1cc(Cl)c(C)cc1S(=O)(=O)Nc1nc(N)nc(N(C)C)n1)C(=O)O (configuration not stated)
inactive: [1] -16.1% | [2] -10.1% | [3] 6.3% | [4] 25.2% | [5] -12.3% | [6] 2%

C/C=C(\CC)C(C#N)(CCC)C(=O)OCC (configuration not stated)
inactive: [1] -10.2% | [2] -17.6% | [3] -21.2% | [4] -9% | [5] -33.1% | [6] -17.6%

O=C1NC2(CCN(CCCC3(c4ccc(F)cc4)OCCO3)CC2)Oc2ccccc21
inactive: [1] -11.6% | [2] -35.7% | [3] -1.15% | [4] -11.6% | [5] 5.8% | [6] -55.7%

COC(=O)CCC(=O)CC(=O)C1=NS(=O)(=O)c2nc(S(N)(=O)=O)c(Cl)cc2N1
inactive: [1] -5.3% | [2] 6.7% | [3] -14.8% | [4] -24.6% | [5] -16.1% | [6] -1.35%

Cc1c(CCNC(=O)C(F)(F)F)ccc2c1[nH]c1ccccc12
inactive: [1] -3.3% | [2] 3.05% | [3] 11.8% | [4] -41.4% | [5] -2.4% | [6] -5.95%

O=C(O)/C=C/c1ccc(Oc2ccccc2C(=O)O)o1
inactive: [1] -3.45% | [2] -7.15% | [3] 5.05% | [4] 2.3% | [5] -1.2% | [6] -2.25%

Nc1ccn(CCO)c(=O)n1
inactive: [1] -3.95% | [2] 2.05% | [3] -23.2% | [4] -0.8% | [5] -5.3% | [6] -7.95%

NC(CO)C(=O)NCCS(=O)(=O)O (configuration not stated)
inactive: [1] -10.7% | [2] 9.6% | [3] -3.7% | [4] 22.1% | [5] -7.05% | [6] -6.95%

NC(=O)[C@@H]1CCCN1C(=O)c1cccnc1
inactive: [1] -14.9% | [2] -18.2% | [3] -12.9% | [4] -14.7% | [5] 4.75% | [6] -13%

O=C(OCc1ccccc1CN1CCCCC1)c1ccc([N+](=O)[O-])cc1Cl
inactive: [1] -7.4% | [2] -6.45% | [3] 0.85% | [4] -34.9% | [5] -2.6% | [6] -29.7%

CN(C)CCCC(O)c1cccc2ccccc12 (configuration not stated)
inactive: [1] 25.4% | [2] -12.6% | [3] 10.7% | [4] -4.65% | [5] 0.8% | [6] 24.4%

N#Cc1c(-c2ccc(Cl)cc2)cn2c1[nH]c(=O)c1cc(Br)ccc12
inactive: [1] 6.45% | [2] 0.95% | [3] -18.4% | [4] -12.6% | [5] -3.4% | [6] 14.4%

COC(=O)/C(=N\NC(N)=O)C(C(=O)C=C(C)C)C(=O)C(=O)Nc1ccc(Cl)c(Cl)c1 (configuration not stated)
inactive: [1] -9% | [2] -40.6% | [3] -34.6% | [4] 12.2% | [5] -17% | [6] -27.6%

COc1cc(C(=O)Oc2c(C#N)sc3c2c(=O)n(-c2ccccc2)c(=S)n3-c2ccccc2)cc(OC)c1OC
inactive: [1] 22.8% | [2] 3.2% | [3] 12.1% | [4] 10.2% | [5] 21.9% | [6] 20.5%

Cc1c(C)c2ccc(OCC(O)COC(C)C)c(C)c2oc1=O (configuration not stated)
inactive: [1] -10.7% | [2] -5.5% | [3] -2.15% | [4] -5.95% | [5] -1.95% | [6] -29.6%

O=C1OC2C(O1)C1(c3ccccc3)OC2(c2ccccc2)c2ccccc21 (configuration not stated)
inactive: [1] -5.9% | [2] 19.2% | [3] 13.5% | [4] -57.2% | [5] 4.85% | [6] 45.1%

Cc1ccc(C)c(I)c1
inactive: [1] 7.2% | [2] -3.55% | [3] 6.1% | [4] -9.95% | [5] -2.55% | [6] 14.1%

O=C(NNC(=O)c1ccc2ccccc2c1)c1ccc(F)cc1
inactive: [1] 4.05% | [2] 0.9% | [3] 3.8% | [4] 3.05% | [5] 10.2% | [6] 10.2%

c1ccc2c(c1)NCCOCCNc1ccccc1OCCNCCO2
inactive: [1] -1.5% | [2] 36.5% | [3] 14.1% | [4] -4.1% | [5] 30.1% | [6] 6.75%

CSc1nc(NC2OCC(O)C(O)C2O)c(C(C)=O)c(=O)n1C (configuration not stated)
inactive: [1] 3.7% | [2] -7.35% | [3] 8.2% | [4] -1.95% | [5] -33.4% | [6] 4.4%

CSc1nc2cc(S(=O)(=O)N3CCCCC3)ccc2s1
inactive: [1] -34.5% | [2] -21.8% | [3] -25.5% | [4] -52.6% | [5] -89.3% | [6] -7%

O=C(Nc1ccccc1)c1nn(-c2cc(S(=O)(=O)O)c([N+](=O)[O-])cc2Cl)[n+](-c2cc(S(=O)(=O)[O-])c([N+](=O)[O-])cc2Cl)n1
inactive: [1] -4.45% | [2] -3.25% | [3] -25.1% | [4] -26.8% | [5] -23.6% | [6] 2.3%

COC(=O)c1ccc(C=O)[nH]1
inactive: [1] 8% | [2] -22.1% | [3] 0.55% | [4] -10.5% | [5] 4.7% | [6] 7.25%

CC(=O)/C(=C/c1ccco1)CC(=O)O
inactive: [1] -15.1% | [2] -22.1% | [3] -12.9% | [4] 4.05% | [5] -18.4% | [6] -5%

CCOC(=O)CSc1nnc(N)s1
inactive: [1] 21% | [2] 6.55% | [3] -6.15% | [4] 3.15% | [5] -6.75% | [6] -1.5%

CC(=O)NC1C(OCc2ccccc2)OC(COC(=O)CCCCCCCCCCNc2ccc([N+](=O)[O-])c3[nH]c4ccccc4c(=O)c23)C(O)C1OC(C)C(=O)NC(C)C(=O)NC(CCC(N)=O)C(=O)OCc1ccccc1 (configuration not stated)
inactive: [1] 30.7% | [2] 9.8% | [3] -3.3% | [4] 14.4% | [5] 6.15% | [6] 12.9%
